Laboratory results taken from PubChem BioAssay AID687001 (Broad Institute, 2013).
Entries with a potency or affinity are not part of this list. Calls of active or inactive are those of the source.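 The calls were made as follows: active = signal-lowering compounds whose fitted half-maximal concentration is at or below twice the top tested dose in every run; inconclusive = runs disagree, flat 30 to 70% inhibition, or poor curve fit; inactive = the rest.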

Target: Protein S100-A4 (Homo sapiens) (UniProt P26447)
Test: human S100A4 peptide interaction inhibition curves – biochemical, fluorescence polarization, cherry-picked hits, dose response (AID 687001)
Settings: FP, S100A4/TAMRA-myosin IIA peptide binding; series mostly up to 11 µM

Protein S100-A4 (Homo sapiens), sequence (P26447 whole entry, looked up): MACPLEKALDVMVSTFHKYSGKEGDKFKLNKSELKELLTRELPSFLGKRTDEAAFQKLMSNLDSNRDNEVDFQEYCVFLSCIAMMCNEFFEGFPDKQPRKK

outcome, inactive:
COc1ccc(N(CC(=O)NC2CCCCC2)C(=O)CNC(=O)c2cccs2)cc1OC
O=C(OCc1cc(=O)n2ccsc2n1)c1ccc(OC(F)F)cc1
C[C@H](CO)N1C[C@H](C)[C@@H](CN(C)Cc2ccc(C(=O)Nc3ccccc3N)cc2)Oc2c(NC(=O)C3CCCCC3)cccc2C1=O
